From PubChem BioAssay AID485317 (Broad Institute, 2010) come the findings set out here.

Each structure is given as a SMILES string. Where “and” joins values, the source holds several entries; their conditions need not be identical. Equal entries are not always repeated. The campaign covered roughly 290,000 compounds. About 11,000 (3.8%) were called active.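 The calls were made as follows: active = mean replicate inhibition above about 79%, with every replicate also reaching it (limit read from the data); inconclusive = only one of the two criteria met; inactive = mean below limit and not every replicate reaching it.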 The entries come from a sample that favours actives as a whole. The source holds several records for some structures; these can differ, active in one and inactive in another.

Usually inhibition stands for the change of the read-out against control, counted positive when it falls.

For the assay, the target named is FAD-linked sulfhydryl oxidase ALR (Homo sapiens) (UniProt P55789). Put plainly: inhibitors of human ALR sulfhydryl oxidase, primary screen, biochemical, H2O2 detection, HRP-luminol luminescence, single point (AID 485317). The following applies: purified ALR, DTT oxidation, stronger effect = higher value, concentration not given here.
Chain of FAD-linked sulfhydryl oxidase ALR (Homo sapiens) (P55789 whole entry, looked up): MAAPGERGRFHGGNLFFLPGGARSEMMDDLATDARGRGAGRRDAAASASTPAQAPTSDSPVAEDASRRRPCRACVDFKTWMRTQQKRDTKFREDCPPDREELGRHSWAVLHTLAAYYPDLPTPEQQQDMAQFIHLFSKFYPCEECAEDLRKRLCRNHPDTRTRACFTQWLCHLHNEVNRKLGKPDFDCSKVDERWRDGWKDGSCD
Regarding `COc1ccc(OCC(=O)Nc2ccc(N3CCC(C)CC3)cc2)cc1`, the inhibition was 1.79% (inactive).
For the compound `COc1ccc(-c2nnc(SCc3cccnc3)o2)cc1`, the inhibition was -15% (inactive).
Next, `CC1CC(=S)Nc2ccccc2N1Cc1ccccc1` (stereo unspecified): 99% (active).
`Cc1ccc(S(=O)(=O)N2C3C=CC(C3)C2C(=O)O)cc1` (stereo unspecified): the inhibition was 89.7% (active).
With `CC/C(O)=N\S(=O)(=O)c1ccc(N=NN(C)C)cc1`, the inhibition is -19.2% (inactive).
For the compound `COc1ccc(Cl)cc1NC(=O)CN(C)C(=O)c1cc(-c2cccs2)nn1-c1ccccc1`, the inhibition was 21.6% (inactive).
Take `Cc1cccc(C(=O)NCCCN(C)CCCNC(=O)c2cccc(C)c2)c1`: the inhibition is -2.47% (inactive).
Consider `CC(C)c1ccc(Nc2nnc(SCC(=O)c3nnc(-c4ccccc4)o3)s2)cc1`, for which the inhibition was 98.1% (active).
Regarding `CN(CC(=O)Nc1ccccc1Cl)C(=O)c1ccccc1SCC(=O)N1CCCC1`, the inhibition is -3.42% (inactive).
`C=CC[C@@H](CC(=O)N[C@H](CO)Cc1ccccc1)C(=O)N[C@@H](COC(=O)[C@@H](CC=C)Cc1ccc(F)cc1)Cc1c[nH]c2ccccc12`: the inhibition was 10.3% (inactive).
Turning to `COc1cccc(NC(=O)COc2cccnc2[N+](=O)[O-])c1`, the inhibition is -5.23% (inactive).
For the compound `CN(/N=C/c1ccccc1)C(=S)c1ccccc1`, the inhibition was 12.2% (inactive).
Next, `CC(Sc1ncnc2c1cnn2-c1ccccc1)C(=O)Nc1ccc(N2CCOCC2)cc1` (stereo unspecified): -5.27% (inactive); `O=C(CCCCO)c1ccc(O)c(Cl)c1`: 7.83% (inactive); `O=C(c1c(Cl)cccc1Cl)N1CCN(c2cccc3[nH]ccc23)CC1`: 98.9% (active).
For the compound `CC(=O)Nc1cccc(-c2nc3ccccc3s2)c1C`, the inhibition was -21% (inactive).
Next, `Brc1cnc2ccccc2c1N1CCCCC1`: -0.469% (inactive).
In the case of `Cn1ccnc1SCC(=O)Nc1ccc2c(c1)OCCO2`, the inhibition was 47.8% (inactive).
With `Cc1ccc(S(=O)(=O)N2CCN(C(=O)c3ccccc3-c3nc4ccccc4s3)CC2)c(C)c1`, the inhibition is -15.3% (inactive).
For the compound `O=C(Cn1cnc2c(OCc3ccccc3)ncnc21)NCCCn1ccnc1`, the inhibition is -1.71% (inactive).
Consider `O=C(COC(=O)C1(c2ccc(F)cc2)CCCC1)N1CCNC1=O`, for which the inhibition was 1.5% (inactive).
For the compound `CCOC(=O)[C@@H]1[C@H]2COc3ccc(Br)cc3[C@H]2N2C(=O)N(c3ccc(C)cc3)C(=O)[C@@]12C`, the inhibition was -4.73% (inactive).
As for `O=C(Nc1ccccc1N1CCCC1)c1ccc2ccccc2c1`, the inhibition is 77% (active).
With `O=C(Cn1c[n+](CC(=O)c2ccc([N+](=O)[O-])cc2)cn1)c1ccc([N+](=O)[O-])cc1`, the inhibition was -22% (inactive) and 98.8% (active).
Next, `O=C(NCCN1CCOCC1)c1cccc(S(=O)(=O)Nc2ccc(F)cc2)c1`: -5.52% (inactive).
Take `Cc1ccccc1Nc1nc(-c2cccnc2)cs1`: the inhibition is 11.2% (inactive).
